In test [1] the test system is Aerobactin synthetase IucA (Klebsiella pneumoniae). The experiment in a line: inhibition of K. pneumoniae IucA enzyme – biochemical, Tocris library, absorbance (AID 1345561; call rule not given here;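 also: 100% = enzyme without compound and 0% = no enzyme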). The conditions noted are these: purified IucA enzyme assay, absorbance (OD) read-out; stronger effect = lower value;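 tested at 8 µM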.
A short description of test [2]: viability loss in pontine glioma line – cell-based, SU-DIPG-XVII, MIPE5.0, CellTiter-Glo, qHTS, dose response (AID 1347060).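 As to AC50: cells exposed to compound for 48 hours before viability readout.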 The conditions noted are these: CellTiter-Glo ATP luminescence. Background: In ATP-based viability assays light output follows the ATP content of the culture.
The nature of test [3]: viability loss in pontine glioma line – cell-based, SU-DIPG-XIII, MIPE4.0, CellTiter-Glo, qHTS, dose response (AID 1347061; cut-off not given, nearly all actives have AC50 up to about 37 µM;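 also: cells exposed to compound for 48 hours before readout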). The conditions noted are these: CellTiter-Glo ATP luminescence.
The nature of test [4]: viability loss in pontine glioma line – cell-based, JHH-DIPG-1, MIPE4.0, CellTiter-Glo, qHTS, dose response (AID 1347062; cut-off not given, nearly all actives have AC50 up to about 27 µM;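 as to AC50: cells exposed to compound for two days before readout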). To be noted: JHH-DIPG-1 viability, CellTiter-Glo ATP luminescence.
A short description of test [5]: viability loss in pontine glioma line – cell-based, SU-DIPG-XIII, MIPE5.0, CellTiter-Glo, qHTS, dose response (AID 1347064; cut-off not given, nearly all actives have AC50 up to about 23 µM;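 as to AC50: cells exposed to compound for 48 hours before the viability read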). To be noted: CellTiter-Glo ATP luminescence.
The nature of test [6]: growth inhibition of DIPG cells – cell-based, MIPE4.0 library, CellTiter-Glo luminescence, qHTS (AID 1347066; cut-off not given, nearly all actives have AC50 up to about 30 µM;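 also: cells exposed to compound for 48 hours before readout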). To be noted: SU-DIPG-VI viability, CellTiter-Glo ATP luminescence.
Test [7] can be described thus: growth inhibition of DIPG cells – cell-based, MIPE5.0 library, qHTS (AID 1347068; cut-off not given, nearly all actives have IC50 up to about 30 µM;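 as to IC50: cells exposed to compound for 48 hours before viability readout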). To be noted: SU-DIPG-XXV viability. Background: In qHTS, concentration-response curves come from the screen itself.
Test [8] can be described thus: viability loss with induced miR-34 in A549 – imaging, A549 dox-inducible miR-34, nuclei and caspase counts, primary screen (AID 1347080;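 active = compounds whose cell count with miR-34 switched on is under 0.7 times the count with it off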). To be noted: A549 miR-34 inducible, Hoechst nuclei count, 48 h.
Test [9] can be described thus: galactose survival enhancers in mitochondrial complex I cybrids – cell-based, galactose medium, ATP luminescence, primary screen (AID 1645843;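 active = z-score of at least 1.8 in each of two replicates, scored against plate mean and spread of sample wells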;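 also: positive z means more ATP and so rescue of galactose-driven cybrid death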). The conditions noted are these: complex I mutant cybrid cells, 72 h, stronger effect = higher value.
Test [10] can be described thus: viability loss in pontine glioma line – cell-based, SU-DIPG-XXV, MIPE5.0, CellTiter-Glo, qHTS, dose response (AID 1347065).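 Also: cells exposed to compound for 48 hours before ATP readout.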 To be noted: CellTiter-Glo ATP luminescence.
Test [11] is described as follows: JHH-DIPG-1 glioma cell viability, MIPE5.0 library, CellTiter-Glo luminescence, qHTS (AID 1347067).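 Also: cells exposed to compound for 48 hours before readout.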 To be noted: JHH-DIPG-1 glioma viability, CellTiter-Glo ATP luminescence.
Test [12] can be described thus: compounds altering HSF1 focus formation in cells – imaging, Selleck Cancer Library (AID 1347162; in the data active = plate-normalised HSF1 focus index below about 0.46). The conditions noted are these: human cells, HSF1 nuclear foci imaging, at 10 µM; SSMD: measured here: HSF1 foci SSMD mean; cell count: measured here: cell number; plate-normalised HSF1 focus index: stronger effect = lower value.
Test [13] is described as follows: viability loss in pontine glioma line – cell-based, SU-DIPG-IV, MIPE4.0, CellTiter-Glo, qHTS, dose response (AID 1347063; cut-off not given, nearly all actives have AC50 up to about 30 µM;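 also: compound exposure lasted 48 hours before the viability readout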). The conditions noted are these: CellTiter-Glo ATP luminescence.
The nature of test [14]: chitosan synthesis blockers in C. neoformans – flow cytometry, Cibacron Brilliant Red staining (AID 1347148; call rule not given here;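 also: compound exposure lasted three days at 37 degrees C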). To be noted: Cryptococcus neoformans chitosan, stronger effect = lower value; at 10 µM unless noted.
A short description of test [15]: P. berghei load reduction in hepatocytes – cell-based, HepG2, luciferase luminescence, HepG2 viability, primary screen (AID 624349; in the data active = parasite load remaining mostly below about 12%, no sharp cut-off; inactive = mostly above about 10%;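 also: 100% = mean of DMSO negative control wells on the same plate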). To be noted: P. berghei liver stage in HepG2, luciferase luminescence, concentration not given here; parasite load remaining: stronger effect = lower value; viability: measured here: HepG2 viability without parasites.
Test [16] can be described thus: liver-stage malaria parasite load reduction – cell-based, known kinase inhibitor set, luminescence, hepatoma host viability (AID 624392; call rule not given here;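 also: infected cells incubated roughly two days before readout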). To be noted: Plasmodium liver stage in hepatoma cells, luciferase luminescence, concentration not given here; liver cell % of control: measured here: host liver cell viability; parasite % of control: stronger effect = lower value.
The test system of test [17] is Hepatitis C virus NS3 helicase. The experiment in a line: blockers of NS3h binding to ssDNA – biochemical, fluorescence polarization, LOPAC1280 library, primary screen (AID 687035; in the data active = inhibition above about 37%). The conditions noted are these: Purified HCV NS3 helicase, Cy5-dT15 ssDNA binding fluorescence polarization; stronger effect = higher value; concentration not given here. (In fluorescence polarisation assays a small probe gives low polarisation when free and higher when bound to something large.)

Test [18] is described as follows: compounds altering Cy5-DNA-NS3h complex signal – biochemical, LOPAC1280, artefact control for HCV NS3 helicase inhibitor project (AID 687037; call rule not given here). The conditions noted are these: Cy5-DNA-NS3h complex fluorescence interference counterscreen.
A short description of test [19]: blockers of cellular phospholipid synthesis – cell-based, LOPAC library, screen 4, primary screen (AID 1347384; call rule not given here). To be noted: animal cells, phospholipid biosynthesis inhibition screen; at 10 µM.
The nature of test [20]: compounds altering circadian rhythm period length – cell-based, LOPAC library, luminescence reporter (AID 2774; call rule not given here;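 also: values are relative to mean of DMSO wells on each plate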). To be noted: circadian reporter cells, at 7 µM, actives lie on both sides.
[21] abbreviates: stronger effect = lower value, cell number ratio, induced over uninduced.
[22] abbreviates: measured here: relative caspase fold change +Dox/-Dox.
Where [23] appears, read: measured here: total cells with miR-34 induction, stronger effect = lower value.
Where [24] appears, read: measured here: total cells without miR-34 induction.

Data on ten molecules can be found in PubChem BioAssay.

Several values for one entry are separate records, joined by “and”; a condition that tells them apart may be missing. Equal entries are not always repeated. Inconclusive results are not listed. Activity calls are given as the source filed them. Unless noted, the limit is not given here; nearly all actives have AC50 up to about 26 µM.

In the case of `N[C@H](CSC(c1ccccc1)(c1ccccc1)c1ccccc1)C(=O)O`, the remaining activity in [1] is 104% (inactive). The molecule was called inactive in [2], in test [3], in test [4], in test [5], in [6] and in test [7]. The figures for the fold change in test [8] (setting [21]) and in test [8] (setting [22]) were 0.901 (inactive) and 1.4, respectively. The cell count in test [8] (setting [23]) was determined as 7800; in [8] (setting [24]) it was 8660. The z-score in [9] was 0.555 (inactive).

As for `CCOc1ccc(Nc2nc(-c3c(C)nc4ccccn34)cs2)cc1`, the remaining activity in test [1] was 103% (inactive). For the same molecule, the AC50 in [2] was 0.0661 µM (active); in test [4], 16.6 µM (active); in test [5], 0.059 µM (active); in [10], 0.0372 µM (active); in test [11] it was 0.0525 µM (active). Moreover, the molecule was classed as inactive in [6]. Besides, the IC50 in [7] was 0.372 µM (active). Moreover, the fold change in [8] (setting [21]) is 1.03 (inactive); in test [8] (setting [22]), 1.27. The cell count in test [8] (setting [23]) was determined as 2200; in test [8] (setting [24]), 2140; in test [12], 6300. The SSMD in [12] was 4.16. Further, in test [12], the plate-normalised HSF1 focus index is 1.25 (inactive). For the same molecule, the z-score in test [9] is -0.68 (inactive).

For `O=C(O)c1ccc2cc(-c3ccc(O)c(C45CC6CC(CC(C6)C4)C5)c3)ccc2c1`, the remaining activity in test [1] was 120% (inactive). Also, the AC50 in test [2] was 0.59 µM (active); in test [4] it was 5.26 µM (active); in [13], 0.332 µM (active); in [10], 3.32 µM (active); in test [11], 3.72 µM (active). Moreover, the figures for the fold change in [8] (setting [21]) and in [8] (setting [22]) were 1.3 (inactive) and 0.838, respectively. The cell count was found to be 1990 in test [8] (setting [23]), 1530 in test [8] (setting [24]) and 6920 in [12]. The molecule further displayed an SSMD in test [12] of 1.71. Further, the plate-normalised HSF1 focus index in test [12] is 1.1 (inactive). In [9], the z-score is -0.83 (inactive).

`CCOC(=O)C1=C(N)Oc2ccc(Br)cc2C1C(C#N)C(=O)OCC` (stereo not drawn): the remaining activity in test [1] is 92.3% (inactive). The AC50 in test [2] was 26.3 µM (active); in test [4] it was 23.5 µM (active); in test [10] it was 23.5 µM (active); in test [6] it was 20.9 µM (active). The molecule was classed as inactive in test [3] and in test [7]. Besides, the fold change in test [8] (setting [21]) is 1.02 (inactive); in [8] (setting [22]), 1.4. Moreover, the results for the cell count in test [8] (setting [23]) and in test [8] (setting [24]) were 6950 and 6840, respectively. Also, the fold fluorescence in [14] is 6.68 [at 122.2 µM] (inactive). Moreover, in test [9], the z-score is -0.87 (inactive).

With `Cc1cc(I)ccc1Nc1c(C(=O)NOCC2CC2)cc(F)c(F)c1F`, in test [15], the parasite load remaining was 55.5% (inactive). For the same molecule, the viability in [15] worked out at 67.8%. In addition, the remaining activity in test [1] was 104% (inactive). Further, the AC50 was 5.9 µM (active) in test [2], 6.61 µM (active) in [5], 9.34 µM (active) in [10] and 4.17 µM (active) in test [11]. In addition, the IC50 in test [7] was 10.5 µM (active). The fold change in test [8] (setting [21]) was 1.12 (inactive); in test [8] (setting [22]), 1.32. In addition, the cell count in test [8] (setting [23]) came out at 1290; in test [8] (setting [24]), 1150. Also, the z-score in test [9] is -0.65 (inactive).

As to `CC(C)[C@H](CO)Nc1nc(Nc2ccc(C(=O)O)c(Cl)c2)c2ncn(C(C)C)c2n1`, the remaining activity in [1] is 110% (inactive). Also, the outcome in [2], in test [3], in [5], in test [11] and in test [7] was inactive. In addition, the AC50 in [6] was 23.5 µM (active). Further, the fold change in [8] (setting [21]) is 0.902 (inactive); in [8] (setting [22]), 0.706. Further, the cell count in test [8] (setting [23]) came to 8820; in test [8] (setting [24]), 9770. The z-score in test [9] is 0.185 (inactive).

Take `NC(=O)c1ccc2[nH]ccc2c1`: the parasite load remaining in [15] is 32.8% (inactive). In [15], this molecule gave a viability of 70.2%. Further, in test [16], the liver cell % of control is 92.5% and 90.8% and 97.8%. Moreover, the parasite % of control in test [16] was 221% (inactive) and 164% (inactive) and 74.7% (inactive). The inhibition in [17] is 0% (inactive). For the same molecule, the fluorescence ratio (interference) in test [18] is 1 (inactive). Further, in [1], the remaining activity is 89.5% (inactive). The molecule was classed as inactive in [2], in test [3], in test [4], in test [5], in test [10] and in [6]. Further, in test [19], the molecule was classed as inactive. The fold change was 1.06 (inactive) and 0.993 (inactive) in [8] (setting [21]); 0.967 and 0.869 in test [8] (setting [22]). Moreover, the cell count is 10600 and 9670 in test [8] (setting [23]); 10000 and 9740 in test [8] (setting [24]). The z-score in [9] is 1.08 (inactive) and 0.045 (inactive).

Regarding `CCC(C)N(C)C(=O)c1cc2ccccc2c(-c2ccccc2Cl)n1` (stereo not drawn), the period change in test [20] was 0.03 h (inactive). The inhibition in test [17] is 0% (inactive). The fluorescence ratio (interference) in [18] is 1 (inactive). In [1], the remaining activity is 91.6% (inactive). Further, the molecule was classed as inactive in test [2], in [4], in [5], in test [10], in [11] and in [19]. The fold change is 0.969 (inactive) and 0.89 (inactive) in [8] (setting [21]); 1.99 and 1.15 in test [8] (setting [22]). The cell count was 8810 and 6770 in test [8] (setting [23]); 9100 and 7610 in test [8] (setting [24]). Also, in test [9], the z-score was 0.245 (inactive) and 0.79 (inactive).

With `O=c1[nH]nc(Sc2ncc([N+](=O)[O-])s2)n1-c1ccc2c(c1)OCCO2`, in test [1], the remaining activity was 125% (inactive). In addition, the AC50 was 3.72 µM (active) in test [2]; 5.9 µM (active) in test [3]; 5.26 µM (active) in test [4]; 3.72 µM (active) in [5]; 2.35 µM (active) in test [10]; 2.64 µM (active) in test [6]. For the same molecule, the AC50 in test [11] was 2.95 µM (active). Besides, in test [7], the IC50 is 23.5 µM (active). The fold change is 1.25 (inactive) in test [8] (setting [21]) and 0.969 in test [8] (setting [22]). Moreover, the cell count amounted to 2070 in [8] (setting [23]), 1660 in [8] (setting [24]) and 5980 in test [12]. In test [12], this molecule returned an SSMD of -8.15. Further, the plate-normalised HSF1 focus index in test [12] was 0.592 (inactive). Moreover, the z-score in test [9] was -0.705 (inactive).

Take `Cc1ccc(/C=N/NC(=O)c2ccccc2Oc2ccccc2)o1`: the remaining activity in test [1] was 79% (inactive). For the same molecule, the call in test [2], in test [4], in test [10], in [6], in test [11] and in test [7] was inactive. The fold change in test [8] (setting [21]) was 0.862 (inactive); in [8] (setting [22]), 1.34. For the same molecule, the cell count stood at 7340 in [8] (setting [23]) and 8520 in [8] (setting [24]). In test [9], the z-score is -0.2 (inactive).

One may read the remaining activity as the signal under treatment as a percentage of the control signal. The AC50 is the midpoint of the concentration-response curve, whichever way the signal moves. As a reminder, the IC50 is the midpoint of a concentration-inhibition curve. For orientation: viability means a per cent measure of how many cells are alive, often set against a control. Broadly, the inhibition is the percentage by which the read-out fell short of the control.
